Screening data as filed in PubChem BioAssay.
A selection: hits, their analogues and other compounds. The true share with any hit is near 21%.
Pf growth 48h – P. falciparum growth inhibition at 48 hours (one generation). P. falciparum luciferase growth in erythrocytes, 48 h. Potency, µM (highest dose often 28.7 µM), for the others: at the highest dose activity change, negative = inhibition, most hits filed as inhibitors. hit rate 5.9% among 310,000. AID 504832; also: potency is read from the fitted curve at half-maximal effect; % is scaled to controls: 0 for no effect and ±100 for the full control effect
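First compound was added to culture medium, then infected red cells at 0.1% parasitemia and 2% hematocrit (final). After incubation at 37 C under 5% CO2, luciferase detection reagent was dispensed and light output recorded.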
Shiga inhibitor – Shiga toxin inhibition. Vero cells, Shiga toxin protein synthesis inhibition reporter. inhibition, % at 38.7 µM. hit rate 9.2% among 290,000. AID 2315; in the data active = inhibition mostly above about 28%, no sharp cut-off; inactive = mostly below about 43%; also: 0% is about no effect
CHX counter – affects cycloheximide protein synthesis inhibition readout, counter-screen | AID 2314 | hit rate 12% among 300,000 | cell reporter, cycloheximide protein synthesis inhibition counterscreen | max response, %; in the data active = max response mostly above about 13%, no sharp cut-off; inactive = mostly below about 14%; also: read at 38.3 µM for the half of the compounds with a filed dose; 0% is about no effect
NS1 function inh – inhibitors of influenza NS1 protein function. Potency, µM (top dose mostly 46.1 µM), for the others: at the highest dose activity, positive = more growth. hit rate 0.4% among 270,000; calls by dose curve; also: potency is read from the fitted curve at half-maximal effect; actives are rising curves; nearly all actives have a fitted effect of over 50% in size
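Read-out: OD600 growth recovery of NS1-expressing budding yeast. Cells grown overnight at 30C in -URA glucose medium, washed, resuspended and diluted 1:100 in 2% galactose assay medium, pH 6.0. Same strain lacking NS1 served as positive control.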
Pf growth 96h – inhibits malaria parasite growth, 96 h | P. falciparum luciferase reporter growth, 96 h | Potency, µM (titrated, usually from 28.7 µM), for inactives: top-dose activity change, negative = inhibition, actives largely listed as inhibitors | hit rate 6.9% among 320,000 | AID 504834; also: potency is read from the fitted curve at half-maximal effect; % is scaled to controls: 0 for no effect and ±100 for the full control effect
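Erythrocytes infected with luciferase-expressing P. falciparum were dispensed at 2% hematocrit and 0.05% parasitemia (final), then incubated with compounds 96 hours at 37 C in 5% CO2. Luminescence after detection reagent addition reported growth.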
Sm TGR inh – inhibitors of Schistosoma mansoni thioredoxin glutathione reductase; hit rate 3% among 360,000; Potency, µM (titrated, usually from 114 µM), for the others: at the highest dose activity change, negative = inhibition, usual class: inhibitors; Q962Y6; purified TGR, DTNB reduction, TNB absorbance 405 nm; also: potency is read from the fitted curve at half-maximal effect; % is scaled to controls: 0 for no effect and ±100 for the full control effect; nearly all actives have a fitted effect of over 60% in size
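First, TGR (20 nM dispensed) and NADPH were mixed with compound. Second, a 15 min room-temperature incubation followed. Third, further NADPH and then DTNB were added to start the reaction. Finally, TNB absorbance was monitored kinetically.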
The depositor's hits bear a star; i = inactive; u = inconclusive; x = not tested or not shown; ! = not confirmed by another sample; [ ] = another dose, or the depositor's remark. Unless noted, calls follow the shape of the dose curve; as a rule, active = well fitted curve in the direction sought with a large enough effect; inconclusive = small, poorly fitted or top-dose-only effect, or another doubt; inactive = no such curve, though single readings can be large; an effect the other way counts as inactive or inconclusive.

SMILES | Pf growth 48h | Shiga inhibitor | CHX counter | NS1 function inh | Pf growth 96h | Sm TGR inh
CCc1n[nH]c(=O)n1Cn1c(CC)n[nH]c1=O | x | -1 | -4 | -5% | 10µM* | 1%
CCn1c(CNS(=O)(=O)c2ccc(Br)cc2)n[nH]c1=S | 29% | 4 | -2 | 6% | 5% | -15%
Cc1ccc(N2CN=c3s/c(=C\c4cccnc4)c(=O)n3C2)cc1 | u | 28 | 20* | -5% | 40% | 3%
COc1ccc(/C(C)=N/NC(=O)C2C3CCCCC32)c(OC)c1 (stereo not given) | -11% | 41* | 12 | 13% | 0% | -7%
CCOC(=O)CC(=O)CSc1nc2ccc(C)cc2cc1C#N | -4% | 107* | 37* | -5% | 6% | -4%
CCN=C1S/C(=C\c2sccc2C)C(=O)N1CC | 47% | 31* | 19* | -11% | -6% | -4%
COc1cccc(C2c3[nH]c4ccccc4c3C[C@H]3C(=O)N(CCCO)CC(=O)N23)c1OC (stereo not given in full) | u | 13 | 0 | -7% | u | -2%
O=C(N1CCCC1)C12CC3CC(CC(Cl)(C3)C1)C2 | u | 24 | 5 | -4% | -5% | 5%
CS(=O)(=O)Nc1ccc(C(=O)NCCSCc2c(F)cccc2Cl)cc1 | 0% | 2 | 2 | u | u | 11%
CN(C)/C=C1/Sc2ccccc2C1=O | 11% | 34 | 32* | -153% | x | 7%
COC(=O)C1=C(C)N(CC2CC2)C(=NCc2cc(OC)c(OC)c(OC)c2)N[C@H]1c1ccccc1 | 3% | -2 | -1 | 3% | 12µM*! | 1%
CCOc1ccc(-c2ncnn2-c2sc3c(c2C#N)CCCCC3)cc1 | x | x | x | x | x | -4%
CCOC(=O)N1CCN(C(=O)CCn2nc(-c3ccccc3)ccc2=O)CC1 | 34% | 9 | -1 | 15% | -4% | 1%
O=C(C1=C[C@H](c2ccccc2)C[C@H](OCCCCO)O1)N1CCN(Cc2ccccc2)CC1 | u | -10 | 1 | -6% | u | 0%
COc1cccc(OCc2cc(/C=N/NC(=O)c3ccn[nH]3)ccc2OC)c1 | 63% | 71* | 50* | 9% | 77% | -22%
O=C(N/N=C/c1cccc(Oc2ccccc2)c1)c1cccc(O)c1 | 2% | 58* | 35* | 0% | u | 7%
Cc1noc(C)c1-c1ccc2ncnc(NCc3ccc4c(c3)OCO4)c2c1 | x | 20 | 18 | x | x | x
Cc1ccc(S(=O)(=O)NCC(=O)NCC(=O)NC(C)c2ccccc2Br)cc1C (stereo not given) | -15% | 5 | -4 | 6% | -12% | 1%
CCOc1ccc(CCn2c3c(c(=O)[nH]c2=O)C(NC(=O)c2cccc(F)c2)(C(F)(F)F)C(=O)N3)cc1OCC (stereo not given) | x | x | x | x | x | -12%
Cn1c(C(=O)N2CCCc3ccccc32)cc2sccc21 | 10% | 32 | 26* | -34% | x | 4%
Cc1cccc(-c2nc3c4ccccc4nc(NCc4ccccc4Cl)n3n2)c1 | x | x | x | x | x | 24%
CCn1cc(C(=O)N[C@@H](CCSC)C(=O)NCCO)c(=O)c2cc3c(cc21)OCO3 | 8.3µM* | -3 | -3 | 0% | 6.6µM* | 9%
COc1cc(CN(C)Cc2cccc3ccccc23)cc([N+](=O)[O-])c1O | -10% | -2 | -3 | -2% | u | -7%
O=C(NCc1cccnc1)c1sc2cc(Cl)ccc2c1Cl | 4% | -20 | 0 | -68% | 104% | 6%
Cc1ccc(/C=N/NC(=O)Cn2nnc(N)n2)cc1 | -3% | -4 | -2 | 7% | 35% | 4%
SMILES | Pf growth 48h | Shiga inhibitor | CHX counter | NS1 function inh | Pf growth 96h | Sm TGR inh
Cc1ccc(S(=O)(=O)c2c(C)nn(-c3ccccc3)c2OC(=O)c2ccccc2F)cc1 | x | x | x | x | x | 1%
COc1cccc2cc(C(=O)NCc3ccc(C)cc3)c(=O)oc12 | 7% | 2 | 11 | 3% | 13% | 2%
CCOc1ccc(CNCc2c(C(=O)O)n(Cc3ccccc3C)c3cc(OC)ccc23)cc1OC | x | 4 | -3 | x | x | 2%
Cc1cc(C)c(S(=O)(=O)Nc2cccc(-c3cn4ccccc4n3)c2)c(C)c1 | x | x | x | x | x | 9%
Cc1nc2cc(-c3cccc(F)c3)nn2c(C)c1CCC(=O)NCCc1ccccc1 | x | x | x | x | x | 22µM*
COc1ccc(C(=O)OCC(=O)N(C)C2CCS(=O)(=O)C2)cc1S(=O)(=O)N1CCCc2ccccc21 (stereo not given) | 36% | 41 | 20* | x | 32% | 3%
O=c1c2ccccc2cnn1Cc1nnc(-c2cccs2)o1 | 2% | 34 | 11 | -14% | -23% | 6%
CCCN(CCC)C(=O)CSc1nc2ccccc2c(=O)n1Cc1ccco1 | x | x | x | x | x | -24%
CC[C@H](C)[C@H]1O[C@]2(CC[C@@H]1C)C[C@@H]1C[C@@H](C/C=C(\C)[C@H](O[C@@H]3C[C@H](OC)[C@H](O[C@@H]4C[C@H](OC)[C@@H](O)[C@H](C)O4)[C@H](C)O3)[C@@H](C)/C=C/C=C3\CO[C@@H]4[C@H](O)C(C)=C[C@@H](C(=O)O1)[C@]34O)O2 | 1.2µM* | x | x | x | 4.8µM* | x
Cc1c(Cl)cccc1Nc1nn2c(=O)c3ccc(C(=O)NCCC4=CCCCC4)cc3nc2s1 | x | x | x | x | x | -15%
COc1ccc(/C=C/C(=O)NNC(=O)c2ccncc2)c(OC)c1 | 17% | x | x | x | 43% | 1%
COc1cccc(CNC(=O)c2cc3oc4ccccc4c3n2C)c1OC | x | 23 | 8 | -12% | 9.3µM* | 2%
COc1cc(=O)n(C)c2c(OCC3OC(C)(C)OC3(C)C)cccc12 (stereo not given) | u | 35 | 9.7* | -1% | u | -6%
O=C(CSc1ccc(-c2ccco2)nn1)Nc1ccccc1F | 6% | 0 | 21 | -5% | -29% | 14µM*
Cc1ccsc1C1Nc2ccccc2C(=O)N1O (stereo not given) | -15% | 47* | 20* | 0% | u | -12%
CCOC(=O)c1c(C)[nH]c(C(=O)OCC(=O)N2CCN(S(=O)(=O)c3ccc(C)cc3C)CC2)c1C | 15µM* | x | x | x | 7.4µM* | -21%
O=C(CN1C(=O)c2ccccc2S1(=O)=O)c1ccc2c(c1)OCCO2 | u | -20 | -5 | 4% | -19% | 19%
O=C(NCCc1ccc(F)cc1)c1cccs1 | 143% | 91* | 26* | -20% | u | 0%
COc1ccc(CCNc2ncnc3onc(C)c23)c(OC)c1 | x | x | x | x | x | 2%
CCCCNC(=S)NNC(=O)C1=NN(c2cc(C)ccc2C)C(=O)CC1 | -11% | -7 | -3 | 17% | -11% | 1%
CC(C)N(C(=O)CSc1nnc(-c2cc3ccccc3cc2O)n1Cc1ccco1)C(C)C | 2.1µM* | -11 | 2 | 13% | 35% | u
COC(=O)c1c(NC(=O)c2nc3ccccc3s2)sc2c1CCN(C(C)=O)C2 | x | -5 | -6 | -75% | 10µM* | -10%
